Measured values taken from ChEMBL document CHEMBL3988442, “University of Dundee, Small-Polar-MMV Screening Library” (2021).

Tests used:
[1] = molecular target: T1, Aspartate--tRNA(Asp/Asn) ligase (Mycobacterium tuberculosis (strain ATCC 25618 / H37Rv)) (UniProt P9WFW3); test: Assay for Asp RNA synthetase-1 from Mycobacterium tuberculosis; format: functional; design: scale not given: direction of the effect not stated beside the values; details: 30 µM; further: in the data most compounds retested in dose-response had high values
T1 sequence (whole entry): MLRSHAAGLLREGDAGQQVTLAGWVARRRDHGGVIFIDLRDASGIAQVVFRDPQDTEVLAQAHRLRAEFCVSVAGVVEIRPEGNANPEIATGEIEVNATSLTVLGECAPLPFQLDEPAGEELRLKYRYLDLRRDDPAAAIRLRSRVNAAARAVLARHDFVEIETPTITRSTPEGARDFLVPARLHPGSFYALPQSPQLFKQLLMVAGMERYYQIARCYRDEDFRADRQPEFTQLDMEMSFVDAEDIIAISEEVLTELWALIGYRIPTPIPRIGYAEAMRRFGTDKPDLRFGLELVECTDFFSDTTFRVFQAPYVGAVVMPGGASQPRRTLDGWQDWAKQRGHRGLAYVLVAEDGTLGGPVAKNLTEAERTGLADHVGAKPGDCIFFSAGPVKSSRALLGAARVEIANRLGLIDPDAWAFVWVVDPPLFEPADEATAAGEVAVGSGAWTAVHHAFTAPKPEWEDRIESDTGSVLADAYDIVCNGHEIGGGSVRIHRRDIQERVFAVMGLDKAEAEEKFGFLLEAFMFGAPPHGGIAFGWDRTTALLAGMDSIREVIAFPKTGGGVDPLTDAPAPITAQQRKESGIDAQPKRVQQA

[2] = molecular target: Shiga toxin 2 (Escherichia coli O157:H7) (UniProt P09385+P09386); test: E. coli 0.157:H7 Shiga Toxin SOP - stx2 screening assay; format: functional; design: scale not given: direction of the effect not stated beside the values; details: 30 µM

| SMILES | Percent Effect [1] | Percent Effect [2] |
| --- | --- | --- |
| Cc1ccc(CN2CCCC23CCN(S(=O)(=O)c2ccccc2)C3)o1 (stereo not given) | 4.14% | 3.29% |
| CCCS(=O)(=O)N1CCOCC2(CCN(c3ccccn3)C2)C1 (stereo not given) | -2.85% | -23.9% |
| O=C(NCCn1ccnc1)NCC(c1ccco1)N1CCCCC1 (stereo not given) | 1.79% | 22.2% |
| O=C(NCCN1CCCCC1)c1nc2ccccc2c(=O)[nH]1 | -1.02% | -53.5% |
| CC(C)(C)c1ncc(C(=O)NCCS(N)(=O)=O)s1 | -1.74% | 28.8% |
| O=C(NCCN1CCCCC1)c1nc(-c2ccc3cc[nH]c3c2)no1 | 6.42% | -77.4% |
| Cc1nc(C)n(CC2CN(CCc3ccncc3)CCO2)n1 (stereo not given) | 1.98% | -14.2% |
| O=C(c1cnoc1)N1CCC[C@]2(C[C@H](Oc3ncccc3F)CO2)C1 | -2.03% | -8.52% |
| O=c1nc(SCc2ccncc2)c2c(n1CCO)CCCC2 | -6.81% | -5.81% |
| COc1ccc(CC(=O)N2CCCC(n3cc(C)cn3)C2)cc1F (stereo not given) | -0.544% | 12.2% |
| COc1nc2c(cc1C(=O)N1C[C@H](N)C[C@H]1C(=O)NC(C)C)CCC2 | -4.9% | 12.5% |
| O=C(N[C@@H]1CN(Cc2cccs2)[C@@H]2CCCO[C@@H]21)C1CC1 | 4.13% | -24% |
| Cc1ccc(C(=O)NCC2(O)CCOCC2)cc1Br | -1.3% | 8.46% |
| O=C(CCc1cscn1)N1CCCC(n2ccnc2)C1 (stereo not given) | -3.19% | -12.2% |
| O=C(c1ccc[nH]1)N1CCn2cc(Cn3cncn3)nc2C1 | 1.43% | -6.64% |
| CN(Cc1ccsc1)C(=O)c1cccc(S(=O)(=O)NC(C)(C)C)c1 | -1.73% | -33.3% |
| Cc1ccc(C(=O)NS(=O)(=O)c2cc(Cl)ccc2Cl)c(=O)[nH]1 | 0% | -9.88% |
| Cc1cnc(CN2CCCC(c3cc(C(F)(F)F)[nH]n3)C2)cn1 (stereo not given) | -6.86% | 7.14% |
| COc1ccc(F)cc1C(C)NC(=O)Nc1nnc(C)s1 (stereo not given) | -0.889% | 15.6% |
| Cc1nc(C)n(C2CCCN(C(=O)c3cc(C(N)=O)cs3)C2)n1 (stereo not given) | -5.92% | -13.1% |
| COCc1nc(C(=O)N2CCCC(n3cccn3)C2)cs1 (stereo not given) | -1.71% | -22.6% |
| c1ccc(-n2nnnc2CN2CCCC(Cn3cncn3)C2)cc1 (stereo not given) | 2.98% | 6.15% |
| COc1ccc(C2=CCN(C(=O)C3CC(=O)N(C4CC4)C3)CC2)cc1 (stereo not given) | 1.54% | 2.8% |
| CNC(=O)c1cccc(NC(=O)Cn2nc(-c3cccs3)oc2=O)c1 | -8.92% | -55.6% |
| Cc1cnccc1CN1C[C@@H](O)[C@H](Oc2cccc(F)c2)C1 | -1.59% | -1.74% |
| Cc1nn(C)c(C)c1C1COCCN1C(=O)c1ccccc1 (stereo not given) | -8.71% | -37.5% |
| CC(Cn1ccnc1)NC(=O)NCCc1ccccn1 (stereo not given) | -8.15% | -8.89% |
| CCc1cccc(NS(=O)(=O)c2cc3c(c(C(=O)O)c2)OCCO3)c1 | -2.26% | -33.5% |

| SMILES | Percent Effect [1] | Percent Effect [2] |
| --- | --- | --- |
| Cc1nn(C)c(C)c1CC(=O)N1CCC(Nc2cccnn2)CC1 | -1.68% | -23.4% |
| COC(=O)CC(c1ccc(OC)c(OC)c1)c1oc(C)cc(=O)c1O (stereo not given) | -0.938% | -7.17% |
| CCN1CCC(CNC(=O)C2(c3cccc(C)c3)CC2)C1 (stereo not given) | 2.87% | 1.34% |
| CCC(NC(=O)C1CCN(S(=O)(=O)N(C)C)CC1)c1ccc(C)c(C)c1 (stereo not given) | 4.22% | -32.8% |
| CSCCCN1CCn2nc(CNC(C)=O)cc2C1 | 3.05% | -62.7% |
| CC(C)S(=O)(=O)c1nnc(CCNC(=O)OC(C)(C)C)o1 | 2.85% | -59.2% |
| Cc1ncsc1C(=O)NCCSCc1cccs1 | 2.21% | -24.7% |
| COc1ccc(S(=O)(=O)N2CCC(S(C)(=O)=O)CC2)cc1C | 1.12% | -1.05% |
| N#CC1(C(=O)N2CCN(c3nccs3)CC2)CCCCC1 | -2.57% | 33.3% |
| CS(=O)(=O)NC1CCc2c(ccc(=O)n2CC2CC2)C1 (stereo not given) | 2.4% | -5.71% |
| Cc1cc(C)n(CC2CCCCN2C(=O)c2cnn(C)c2)n1 (stereo not given) | -5.01% | -14% |
| COc1ccc(CNCC2CC2)cc1F | 2.55% | 28.8% |
| NC(=O)c1cc(C2CCCN(CCCOc3ccccc3)C2)n[nH]1 (stereo not given) | -1.57% | -26% |
| CNc1cncc(C2CCCN2C(=O)c2ccc3oc(=O)n(C)c3c2)n1 (stereo not given) | 5.14% | 3.86% |
| CC(O)CN(CC(=O)NC(=O)NC1CC1)c1ccccc1 (stereo not given) | -1.82% | 4.59% |
| Cc1cc2n(n1)CC(CNC1CCN(Cc3ccccc3C)CC1)CN2 (stereo not given) | 4.64% | -38.1% |
| O=C(NCc1ccc(OCC2CC2)nc1)c1c(F)cccc1F | -0.03% | 0.72% |
| CCN(CC(=O)NC(C)C)S(=O)(=O)N1CCC(C)C1 (stereo not given) | 2.41% | -3.8% |
| CC(C(N)=O)N(C)CCCc1cc(-c2ccccc2)no1 (stereo not given) | 4.08% | 15% |
| CC(NC(=O)NCCCNS(C)(=O)=O)c1ccncc1 (stereo not given) | -3.27% | -2.62% |
| CC(C)OCc1ncn2c1CN(Cc1ccc(F)cc1)CCC2 | -1.67% | 3.71% |
| CCN(CC)C(C(=O)NCc1ccc(N2CCCC2)nc1)C(C)C (stereo not given) | -8.76% | 9.3% |
| CC(C)c1cc(NCC(O)c2ccc(F)cc2)n2nccc2n1 (stereo not given) | -1.84% | 7.39% |
| O=C([C@@H]1COC[C@H]2CN(C3CCOCC3)C[C@H]21)N1CCCCO1 | 6.99% | -23.5% |
| CC(=O)NCCc1ccc(C(=O)N2CCCC2c2cnn(C)c2)cc1 (stereo not given) | 3.04% | 21.3% |
| CCN1CCCN(C(=O)c2cnc(OC(C)C)c(Cl)c2)CC1 | -0.365% | -50.8% |
| COC(=O)N1CCCN(C(=O)NCc2ccc(Cl)s2)CC1 | 5.28% | -16.1% |
